Screening results as filed in PubChem BioAssay.
Shown is part of a subset that was picked to be rich in hits.
KDM5B inh – inhibitors of human KDM5B histone demethylase; Q9UGL1; KDM5B demethylase, FDH-coupled NADH fluorescence (FDH is formaldehyde dehydrogenase); Potency, µM (titrated, usually from 57.7 µM), most hits filed as inhibitors; actives 2.6% (n = 220,000); AID 1347165; active = well fitted inhibition curve with a large enough effect; also: nearly all actives have a fitted effect of over 70% in size
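Measured: NADH fluorescence change, 30 min, RT. System: KDM5BΔAP 200 nM final, H3K4me3 peptide, α-KG, Fe(II), ascorbate, NAD⁺ plus FDH, pH 7.5 HEPES. Compounds: titrated, 10 min pre-incubation with enzyme.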
Each line names hits and unclear results; the compound was inactive in the other large screens.

Cc1cc(C(=O)N2CCCC2)n[nH]1	none
CC1(C)CC(=O)C2=C(C1)Nc1[nH]n(-c3ccccc3)c(=O)c1C2c1ccc(Br)cc1 (stereo not given)	none
COc1ccc(CC(=O)Nc2nonc2-c2ccc(Br)cc2)cc1	none
CC(C)NC(=O)c1cc(F)c(F)cc1Cl	none
COc1ccc(NC(=O)c2ccnc(-c3nnc4ccc(Nc5ccccc5)nn34)c2)cn1	KDM5B inh 32µM
Fc1ccc(CNCc2ccc(-c3ccccc3)o2)cc1	none
CC(C)CC(C)N(C)CC(=O)NC(C)(C#N)C1CC1 (stereo not given)	none
CN(C)CCOCC1(C)COc2ccc(C(=O)Nc3ccc4[nH]ccc4c3)cc2N1 (stereo not given)	none
O=C1COc2ccc(Oc3ccccc3)nc2CN1Cc1ccccc1	none
CCN1CCC(CNCc2cccs2)C1 (stereo not given)	none
O=C(OC1CCCCC1=O)c1cccc(Br)c1 (stereo not given)	none
Cn1ncc(N2CCC(NC(=O)C3CCC3)CC2)cc1=O	none
Cn1cc([C@@H](NC(=O)c2n[nH]c3c2CCC3)C2CC(O)C2)cn1 (stereo not given in full)	none
CNCC12CC3CC(CC(C3)C1)C2	none
O=C(Nc1c(-c2ccccc2)nc2ccccn12)c1cccc(F)c1	none
O=C(c1ccccc1C(F)(F)F)N1CCC2(C1)C(=O)Nc1ccccc12 (stereo not given)	none
O=C(c1ccnc2[nH]ccc12)N1CCOCC1	KDM5B inh 126µM
Cc1ccc(-c2nc(CNC(=O)[C@@H]3CCC[C@H](N)C3)[nH]c2-c2ccccn2)cc1	KDM5B inh 28µM
COc1ccc(NC(=O)N2CCc3nc4cc(-c5ccccc5)[nH]n4c(=O)c3C2)c(C)c1	KDM5B inh 10µM
O=C(O)c1cc(N2CCOCC2)ccn1	none
Brc1ccc(-c2noc(-c3ccncc3)n2)cc1	none
Fc1cc(F)cc(Cc2nc3nccc(-c4ccco4)n3n2)c1	KDM5B inh 25µM
Cc1ccccc1NC(=O)CCn1cnc2onc(-c3ccc(F)cc3)c2c1=O	none
